The list is not random: actives were taken first. Their share in the collection is about 11%.
Pf growth 48h – Primary qHTS for delayed death inhibitors of the malarial parasite plastid, 48 hour incubation; P. falciparum luciferase growth in erythrocytes, 48 h; Potency, µM (doses to about 28.7 µM), without a hit: top-dose activity change, negative = inhibition, actives largely listed as inhibitors; 310,000 compounds, 5.9% hits; AID 504832, 2011
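Luminescence readout; reporter = integrated firefly luciferase in P. falciparum. RBC culture at 2% hematocrit, 0.1% parasitemia final, 37 C/5% CO2; decreased signal taken as growth inhibition.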
AMA1 RON2 block – qHTS for Inhibitors of AMA1-RON; Towards Development of Antimalarial Drug Lead: Primary Screen; AlphaScreen AMA1-biotinylated RON2 peptide binding; Potency, µM (series often up to 58.2 µM), for inactives: top-dose activity change, negative = inhibition, usual class: inhibitors; 360,000 compounds, 0.2% hits; AID 720542, 2013;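 also: 0% = vehicle wells and -100% = peptide control; nearly all actives have a fitted effect of over 45% in size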
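AMA1 (3D7) with his tag at 25 nM final met compounds first, then biotinylated RON2 peptide at 25 nM; detection used donor plus acceptor beads, 10 µg/mL apiece, read by AlphaScreen after 30 min at room temperature.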
Pf growth 96h – Primary qHTS for delayed death inhibitors of the malarial parasite plastid, 96 hour incubation; 320,000 compounds, 6.9% hits; AID 504834, 2011; P. falciparum luciferase reporter growth, 96 h; Potency, µM (highest dose often 28.7 µM), for inactives: at the highest dose activity change, negative = inhibition, most hits filed as inhibitors
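P. falciparum expressing integrated firefly luciferase grown in erythrocytes (2% hematocrit, 0.05% parasitemia final) with compounds for 96 hours at 37 C, 5% CO2. Growth inhibition read as loss of luminescence after adding luciferase detection reagent.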
HCV inh – qHTS Assay for Inhibitors of Hepatitis C Virus (HCV) | 340,000 compounds, 3.4% hits | Huh7.5.1 HCVcc-Cre infection, luciferase reporter, 44 h | Potency, µM (top dose mostly 41.8 µM), without a hit: top-dose activity change, negative = inhibition, most hits filed as inhibitors
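Reporter virus HCVcc-Cre (~0.5 moi) infects cells exposed to compound; seeding density 1,000 cells/well with 4 h settling beforehand. Luminescence, 15 sec read, taken 44 h post-infection following a 15 min RT substrate incubation.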
AmpC no deterg – qHTS Inhibitors of AmpC Beta-Lactamase (assay without detergent); AmpC nitrocefin hydrolysis, absorbance 480 nm, 0.0001% Triton; P00811; 330,000 compounds, 0.52% hits; Potency, µM (highest dose often 57.1 µM), without a hit: top-dose activity change, negative = inhibition, hits mostly inhibitors;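 also: plate controls were no compound for no effect and no enzyme for full effect; nearly all actives have a fitted effect of over 20% in size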
Target sequence (P00811 whole entry, looked up): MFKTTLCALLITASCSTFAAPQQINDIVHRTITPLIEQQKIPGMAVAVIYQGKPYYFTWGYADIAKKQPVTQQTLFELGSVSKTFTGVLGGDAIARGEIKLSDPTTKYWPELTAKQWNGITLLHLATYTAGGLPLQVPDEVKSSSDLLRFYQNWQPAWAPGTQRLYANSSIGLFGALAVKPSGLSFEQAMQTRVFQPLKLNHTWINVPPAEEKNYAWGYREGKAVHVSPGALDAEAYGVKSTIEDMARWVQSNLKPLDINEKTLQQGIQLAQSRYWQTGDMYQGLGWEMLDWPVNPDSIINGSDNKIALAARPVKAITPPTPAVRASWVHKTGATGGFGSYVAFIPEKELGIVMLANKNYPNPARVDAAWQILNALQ
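AmpC (5.3 nM in the dispensed reagent) in 20 mM phosphate pH 7.0 with 0.01% (detergent screen) or 0.0001% Triton X-100 was preincubated with compounds for 15 min at room temperature. Nitrocefin was then added from an 800 uM solution, and hydrolysis was followed at 480 nm.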
AmpC detergent – qHTS Inhibitors of AmpC Beta-Lactamase (assay with detergent). 370,000 compounds, 0.041% hits. P00811. AmpC hydrolysis of nitrocefin, absorbance 480 nm, 0.01% Triton. Potency, µM (top dose mostly 114 µM), for the others: at the top dose activity change, negative = inhibition, usual class: inhibitors;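 also: 0% = no-compound wells and -100% = no-enzyme wells; nearly all actives have a fitted effect of over 25% in size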
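20 mM phosphate pH 7.0 + 0.01% (detergent screen) or 0.0001% Triton X-100; 5.3 nM AmpC reagent; cpd preinc 15 min RT; nitrocefin (800 uM stock) to start; A480 q20 s × 4 min; Activity was normalised to no-enzyme and no-compound control wells.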
* hit, by the source's call; ? = inconclusive; . = no result given; [ ] = remark or other dose. Calls follow the shape of the dose curve; as a rule, active = well fitted curve in the direction sought with a large enough effect; inconclusive = small, poorly fitted or top-dose-only effect, or another doubt; inactive = no such curve, though single readings can be large; an effect the other way counts as inactive or inconclusive. Unless noted, % is scaled to controls: 0 for no effect and ±100 for the full control effect; potency is read from the fitted curve at half-maximal effect.

SMILES	Pf growth 48h	AMA1 RON2 block	Pf growth 96h	HCV inh	AmpC no deterg	AmpC detergent
O=c1oc2ccccc2n1CCCOc1ccccc1Cl	.	.	.	.	.	3.3%
CCOC(=O)c1cc2c(=O)n3ccccc3nc2n(CCCOC)c1=NC(=O)c1ccncc1	-18.8%	-15.4%	?	-22.6%	-5.4%	1.8%
O=C(NCCN1CCOCC1)N1CCOCC1	16.7%	40.9%	0.4%	17.4%	-16.9%	?
COc1cccc(NC(=O)c2cc3c(=O)n(C)c4ccccc4c3n2C)c1	.	.	.	.	.	9.3%
CCOc1ccc(-n2nc3ccc(NC(=O)c4ccc5c(c4)OCCO5)cc3n2)cc1	-24.1%	-4.6%	323.1%	6.31µM*	-37.3%	-12.8%
CCc1ccc(-n2c(SCC(=O)NC(C)CC)nc3n[nH]c(C)c3c2=N)cc1 (centres undefined)	.	.	.	.	.	1.6%
N#CC1(Cc2ccccc2Cl)c2ccccc2C=CN1C(=O)c1ccccc1 (centres undefined)	?	0.7%	.	-15.8%	-23.2%	4.0%
CCC(=O)N1CCc2cc(Br)cc(S(=O)(=O)CCC(=O)N(CC)Cc3ccccc3)c21	.	.	.	.	.	12.3%
Cc1ccc(CC(=O)O/N=C(\N)c2ccccn2)cc1	89.7%	94.8%	-15.3%	6.4%	9.1%	-5.5%
Cc1ccccc1OCC(=O)Nc1ccc2nc(SCc3ccccc3)sc2c1	.	.	.	.	.	19.8%
CCCn1c2c(c(O)c(C(=O)NCc3ccccc3)c1=O)CCCC2	13.8%	24.0%	?	5.01µM*	-0.6%	-2.4%
O=C(O)CC1NC(=O)N(C2CCCCC2)C1=O (centres undefined)	-2.4%	1.3%	11.7µM*	4.5%	-7.5%	1.5%
C[C@@]12C(=O)Nc3cc(Cl)ccc3C(=O)N1[C@H]1c3ccccc3OC[C@@H]1[C@@H]2c1ccccc1	?	-0.7%	9.28µM*	?	-44.6%	-9.6%
CN1CCc2cc(Cl)c(O)cc2[C@H]2c3ccccc3CC[C@@H]21	12µM*	.	9.53µM*	.	.	.
CC(=O)Nc1ccc(NC(=O)CCCn2nc(C)c3sc4ccccc4c3c2=O)cc1	.	.	.	.	.	18.6%
CCN(CC(=O)Nc1c(C(=O)OC)[nH]c2ccccc12)c1ccc2c(c1)OCO2	10.4µM*	-24.0%	?	?	13.2%	3.7%
COC(=O)c1ccc(SCC(=O)NCc2ccccc2)c([N+](=O)[O-])c1	.	-15.0%	2.62µM*	14.1µM*	-23.2%	-14.4%
CCc1cc(=O)oc2c3c(cc(OCC(=O)NCc4cccnc4)c12)OC(C)(C)CC3	9.28µM*	13.3%	?	?	316.5%	?
Cc1ccc(N=Nc2[nH]c3ccccc3c2O)cc1	99.9%	1.8%	34.2%	-6.1%	-52.7%	?
CCC(C)n1c(SCC(=O)/C(C#N)=C(\C)N)nc2ccccc2c1=O (centres undefined)	-22.9%	24.6%	9.28µM*	8.8%	-3.1%	-9.0%
Cc1cccc(OCCCC(=O)Nc2ccc(S(=O)(=O)Nc3nccs3)cc2)c1C	3.0%	-11.4%	3.7µM*	1.2%	-50.2%	-12.2%
O=C(C[n+]1cc(-c2ccc(F)cc2)n2c1CCC2)Nc1nc(-c2ccc(F)cc2)cs1	?	10.5%[2.32 µM]	?	?	113.3%	?
Cc1ccc(OCC(=O)Nc2ccccc2C(=O)OCc2cc(=O)n3nc(C4CC4)sc3n2)cc1	.	.	.	.	.	12.8%
CCc1cccc2c(C(=O)COC(=O)c3ccc([N+](=O)[O-])s3)c[nH]c12	?	-16.9%	?	28.2µM*	-29.0%	-2.1%
COc1ccc(CCNC(=O)c2ccc3ccccc3n2)cc1OC	0.0%	-12.0%	-15.8%	?	30.5%	-7.0%
SMILES	Pf growth 48h	AMA1 RON2 block	Pf growth 96h	HCV inh	AmpC no deterg	AmpC detergent
CCOc1ccc(Br)cc1C1=NN(C(C)=O)C(c2ccc([N+](=O)[O-])s2)O1 (centres undefined)	9.28µM*	-0.9%	?	?	-14.2%	3.7%
CC/C(=N\Nc1ccnc2cc(Cl)ccc12)c1ccc(O)cc1	1.65µM*	-26.9%	1.31µM*	?	-43.5%	?
O=[N+]([O-])c1ccc(N/N=C/c2cccc(O)c2O)cc1	50.7%	-2.7%	?	?	17.8µM*	-14.7%
C/C(CC1CC(C)(C)OC1=O)=N\NC(N)=S (centres undefined)	27.2%	78.7%	-12.1%	-24.0%	-16.7%	2.3%
COc1cc(-c2nc3ccccn3c2NCc2ccccc2)ccc1SC1CCCCC1	5.22µM*	-15.5%	?	?	-21.2%	-1.2%
O=C(c1ccccc1)[C@@H]1[C@@H](C(=O)c2ccc(F)cc2)[C@@]2(C(=O)Nc3ccccc32)[C@H]2c3ccccc3C=CN12	14.7µM*	-7.8%	?	0.9%	-25.6%	-4.2%
COc1cccc(NC(=O)c2ccccc2)c1	97.1%	2.3%	83.2%	?	-10.5%	-5.7%
Cc1nn(-c2ccccc2)c(C)c1CN(C)C(=O)c1ccc(S(=O)(=O)NCc2ccco2)cc1	?	-2.3%	?	14.1µM*	33.3%	-2.4%
COC(=O)[C@@]12CCCN1[C@H](c1ccc(-c3ccc(OC)cc3)c(OC)c1)[C@H]1C(=O)N(C)C(=O)[C@H]12	8.28µM*	-8.1%	?	-4.2%	295.7%	-0.8%
C/C=C/c1cc(CN2CCN(c3ccc(OC)cc3)CC2)c(O)c(OC)c1	1.47µM*	22.4µM*	?	-20.7%	81.8%	1.7%
CCc1ccc(NC(=O)C2CCCN2S(=O)(=O)c2ccc3c(c2)CCCC(=O)N3)cc1 (centres undefined)	.	.	.	.	.	2.8%
CCCOc1cccc(-c2cc(C(=O)N/N=C/c3ccccn3)c3ccccc3n2)c1	11.7µM*	90.7%	9.28µM*	?	-8.1%	?
COc1cc(C)c(NC(=O)COc2cccc3c2OC(C)(C)C3)cc1OC	-18.9%	-4.2%	?	10µM*	81.5%	-5.0%
O=C(Nc1ccncc1)Nc1ccccn1	-10.3%	11.0%	8.28µM*	11.0%	-2.6%	-10.8%
O=C(NCCc1ccccn1)c1cc(-c2ccc(Cl)c(Cl)c2Cl)nc2ccccc12	?	0.2%	?	?	51.1%	3.4%
CCc1nn2c(=O)cc(COC(=O)c3cccc(NC(=O)COc4ccccc4)c3)nc2s1	.	.	.	.	.	18.9%
N/C(=N\OC(=O)c1ccc(=O)n(Cc2ccc(Cl)cc2)c1)c1ccccn1	11.7µM*	36.1%	13.1µM*	-18.1%	-21.1%	?
COc1ccc(Nc2ncnc3ccccc23)cc1	131.7%	7.5%	.	?	-14.4%	-6.2%
COc1ccccc1/C=C1/SC(=O)N(CCC(=O)Nc2ccc(S(=O)(=O)Nc3nccs3)cc2)C1=O	-21.4%	-11.4%	13.1µM*	?	-32.5%	-5.5%

Screening data (PubChem BioAssay)
